Source: PubChem BioAssay AID449762 (Southern Research Specialized Biocontainment Screening …, 2010)
About 1,900 (0.58%) of roughly 330,000 compounds were called active. Roughly 4% stayed inconclusive and do not appear here. Only a sample is shown. Potency and affinity values are given separately. Unmarked numbers belong to inactive results. No stated cut-off is given here; in the data, inconclusive means inhibition above about 70% without an active follow-up result; inactive means below that.

Test: M. tuberculosis growth inhibition, HTS (AID 449762);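 further: bacterial growth assessed after seven days of incubation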
Conditions: M. tuberculosis H37Rv growth inhibition, 7H9 media; at 25 µM; stronger effect = higher value
In the case of `CCN(CC)C(=O)N1CCC(NC(=O)c2ccc(C(C)(C)C)cc2)CC1`, the inhibition is reported as 9.36%. For `Cc1cc(NC(=O)CSc2nc3ccccc3s2)no1`, the inhibition was 3.12%. In the case of `NS(=O)(=O)c1ccc(-c2ccc(/C=C3\C(=O)Nc4ccccc43)o2)cc1`, the inhibition is reported as -2.7%. In the case of `Cc1ccc(C=C2C(=O)c3ccccc3C2=O)o1`, the inhibition is reported as -3.84%. In the case of `CC1CN(S(=O)(=O)c2cccc(C(=O)NCCCn3ccnc3)c2)CC(C)O1` (stereo unspecified), the inhibition is reported as -14.2%. Work on `CCOC(=O)NC(=O)c1cn(N(C)c2ncc(C(F)(F)F)cc2Cl)c(=O)[nH]c1=O` yielded an inhibition of -2.39%. Work on `CC(OC(=O)c1ccco1)C(=O)Nc1ccc(Cl)cn1` (stereo unspecified) yielded an inhibition of 0.78%. `CC(OC(=O)c1cc[n+]([O-])cc1)C(=O)Nc1ccc(Cl)cn1` (stereo unspecified) gave an inhibition of -4.2%. `COC(=O)c1sccc1-n1cccc1C(=O)C(=O)N1CCCC1` showed an inhibition of 0.85%. In the case of `CCOCc1cnc(C)nc1NCC(=O)c1c(C)[nH]c2ccc(OC)cc12`, the inhibition is reported as -0.42%. In the case of `CCn1cc(C(=O)N2CCN(c3cccc(Cl)c3)CC2)c2cc(OC)c(OC)cc2c1=O`, the inhibition is reported as -2.64%. In the case of `COc1cc2c(C(=O)N3CCN(c4cccc(Cl)c4)CC3)cn(C)c(=O)c2cc1OC`, the inhibition is reported as -1.4%. With `O=C(O)CCC(=O)NNC(=O)CCC1CCCCC1` the inhibition was 0.82%. `CCOC(=O)c1c(NC(=O)OC)sc(C(=O)N(CC)CC)c1C` gave an inhibition of 10.1%. Molecule `CCN(CC)C(=O)c1[nH]cnc1C(=O)NCc1ccc(CNC(=O)OC(C)(C)C)cc1` has an inhibition of -4.15%. For `Cc1oc2nc(SCC(=O)NC3CCCCC3)nc(N)c2c1C`, the inhibition was 3.18%. Work on `COc1cccc(CC2(CO)CCCN(Cc3cc4ccccc4[nH]3)C2)c1` (stereo unspecified) yielded an inhibition of 10.5%. `COc1cccc(CC2(CO)CCCN(Cc3ccc(C)s3)C2)c1` (stereo unspecified) showed an inhibition of 1.24%. `COc1ccccc1CCNC(=O)CCSc1nc(-c2ccco2)cc(C(F)(F)F)n1` gave an inhibition of -1.55%. With `CCCN=Cc1sc2ccc(OCC)cc2c1O` the inhibition was -4.1%. With `Cc1cccc(NC(=O)/C(C#N)=C\c2cccnc2)c1` the inhibition was -10.8%. Molecule `COc1cc2nc(CN3CC=C(c4ccccc4)CC3)[nH]c(=O)c2cc1OC` has an inhibition of 3.16%. `NC(=O)C1CCN(Cc2nc3cc(C(F)(F)F)ccc3c(=O)[nH]2)CC1` gave an inhibition of 2.7%. Molecule `COc1ccc(CCNC(=O)CCNS(=O)(=O)c2cccc3nonc23)cc1OC` has an inhibition of 2.46%. Molecule `COC(=O)/C=C1/S/C(=N/NC(=O)c2ccccc2)NC1=O` has an inhibition of -1.82%. With `O=C(CN1CCCCC1)N/N=C/c1ccccc1OCc1ccccc1` the inhibition was -1.99%. Work on `Cn1c(=O)c2c(ncn2CC(=O)Nc2ccccc2Sc2ccccc2)n(C)c1=O` yielded an inhibition of -2.88%. Molecule `CN(C)C(=O)c1cc(C(=O)c2ccc(F)cc2C(F)(F)F)c[nH]1` has an inhibition of -3.23%. In the case of `CCSc1nnnn1-c1ccccc1`, the inhibition is reported as 3.88%. In the case of `c1ccc(-n2nnnc2SCCCSc2nc3ccccc3s2)cc1`, the inhibition is reported as -4.17%. `N#Cc1ccccc1OCC(=O)N1CCc2ccccc2C1` gave an inhibition of -4.88%. In the case of `Cc1ccc(-c2nnc(NCc3nc4ccccc4[nH]3)c3ccccc23)cc1S(=O)(=O)N1CCOCC1`, the inhibition is reported as 63.7%. `Cc1nc(-c2ccccc2)sc1C(=O)CSc1ccc(Cl)cc1` showed an inhibition of -5.11%. `c1ccc2c(c1)OCc1cn[nH]c1-2` showed an inhibition of -2.59%. In the case of `Cc1ccc(/C=C/c2nnc(-c3ccccc3)o2)cc1`, the inhibition is reported as -11.8%. Molecule `COC(=O)CSc1[nH]c2ccccc2c1[N+](=O)[O-]` has an inhibition of -2.39%. For `CCOC(=O)CSc1[nH]c2cc(OC)ccc2c1[N+](=O)[O-]`, the inhibition was 6.24%. For `CN(C)CCOc1ccc2ccccc2c1`, the inhibition was 2.98%. Molecule `CN(C)CCOc1ccc(C(C)(C)c2ccccc2)cc1` has an inhibition of -3.02%. `COc1ccccc1NC(=O)Nc1ccc(F)c(F)c1` showed an inhibition of 0.47%. Molecule `CCc1nnc(NS(=O)(=O)c2ccc(N/C=C/C(=O)c3ccc(OC)cc3)cc2)s1` has an inhibition of 4.48%. In the case of `CCc1nnc(NS(=O)(=O)c2ccc(N/C=C\C(=O)c3ccc4ccccc4c3)cc2)s1`, the inhibition is reported as -6.64%. `Cn1c(=O)c2c(SCC(=O)Nc3nccs3)nc(C3CC3)nc2n(C)c1=O` gave an inhibition of -1.82%. Work on `Cc1ccc(C2=NS(=O)(=O)N(C)C(C(=O)Nc3cc(C)n(CC(=O)N4CCCCC4)n3)=C2)cc1` yielded an inhibition of -4.07%. `Cc1cccc(N=C2C(=O)Nc3c(Cl)cccc32)c1` showed an inhibition of 6.57%. Work on `Cc1ccccc1NC(=O)CSc1nc2ccccc2c2nc(CCn3cncc3C)nn12` yielded an inhibition of 6.6%. Work on `Cc1ccc(NC(=O)CSc2nc3ccccc3c3nc(CCn4cncc4C)nn23)c(C)c1` yielded an inhibition of 9.55%. Work on `O=C(NCc1ccc2c(c1)OCO2)c1ccc(C2SCC(=O)N2Cc2ccco2)cc1` (stereo unspecified) yielded an inhibition of -7.71%. Work on `COc1ccc(C(=O)NCc2ccc3c(c2)OCO3)cc1` yielded an inhibition of -0.3%. `COc1cc2c(cc1NC(=O)CN1CCN(S(=O)(=O)c3ccc(C)cc3)CC1)oc1ccccc12` showed an inhibition of -6.72%. With `O=c1c2c(nc3nc(NCc4ccccc4Cl)[nH]n13)CCC2` the inhibition was 21.9%. `O=c1c2c(nc3nc(NCc4cccc(Cl)c4)[nH]n13)CCC2` showed an inhibition of 19.9%. `Cc1nc2nc3c(c(=O)n2[nH]1)CCCC3` showed an inhibition of -1.58%. With `Cc1nc2nc3c(c(=O)n2[nH]1)CCC3` the inhibition was -2.58%. With `COc1ccc(NC(=O)C2CCN(c3cc(-c4ccccc4)nc4ncnn34)CC2)cc1OC` the inhibition was -9.41%. With `CCOc1ncccc1C(=O)Nc1cccc(-c2nc3cccnc3s2)c1` the inhibition was 2.6%. `CCn1c(=O)n(CC)c2cc(S(=O)(=O)Nc3c(C)cccc3C)ccc21` showed an inhibition of -0.18%. `O=C1/C(=C/c2ccncc2)CCc2ccccc21` showed an inhibition of 20.6%. Work on `O=C1/C(=C\c2cccnc2)CCc2ccccc21` yielded an inhibition of 53.9%. In the case of `COc1ccc(CNC(=O)C2CCN(C(=O)c3csc(Nc4ccc(C)cc4)n3)CC2)cc1`, the inhibition is reported as 9.09%. `CC(CN1CCCCC1)OC(=O)/C=C/c1ccccc1` (stereo unspecified) gave an inhibition of 4.22%. Work on `CCCCc1nc2c(=O)[nH]c3ccccc3c2o1` yielded an inhibition of -3.26%. Molecule `CCCc1nc2c(=O)[nH]c3ccccc3c2o1` has an inhibition of -2.82%. Molecule `CC(C)N1CCc2c(sc(NC(=O)CCc3ccccc3)c2C(N)=O)C1` has an inhibition of 2.58%. In the case of `Cc1cccc(CNc2ncnc3ccc(-c4ccc5c(c4)OCO5)cc23)c1`, the inhibition is reported as 4.98%. In the case of `c1cncc(CNc2ncnc3ccc(-c4ccc5c(c4)OCCO5)cc23)c1`, the inhibition is reported as 6.78%. `O=C(CN1C(=O)NC(c2ccccc2)(c2ccccc2)C1=O)N1CCCCC1` gave an inhibition of 3.83%. `O=C1[C@H]2[C@@H](c3ccc(F)cc3)N3C(=O)N(c4ccccc4)C(=O)[C@@]3(Cc3ccccc3)[C@H]2C(=O)N1C1CCCCC1` showed an inhibition of -4.71%. Work on `CC1(C)CC1C(=O)Nc1ccc([N+](=O)[O-])cc1Br` (stereo unspecified) yielded an inhibition of -1.2%. In the case of `Cc1cccc(C2(c3cccc(C)c3)CC2C(=O)Nc2ccc([N+](=O)[O-])cc2O)c1` (stereo unspecified), the inhibition is reported as 8.65%. `CCC(=O)NC(=S)Nc1ccc(OC)cc1OC` showed an inhibition of 2.55%. `Cc1nc(SCC(=O)NCC2CCCO2)c2c(C)c(C)sc2n1` (stereo unspecified) gave an inhibition of -15.3%. Work on `Cc1nc(SCC(=O)NCC2CCCO2)c2c3c(sc2n1)CCC3` (stereo unspecified) yielded an inhibition of -2.08%. `O=C(CSc1nc2scc(-c3ccccc3)c2c(=O)[nH]1)NCCc1ccccc1` gave an inhibition of -20.7%. `O=c1[nH]c(=O)n(C2CCCO2)cc1Br` (stereo unspecified) gave an inhibition of 1.51%. For `O=c1[nH]c(=O)n([C@H]2C[C@H](O)[C@@H](CO)O2)cc1F`, the inhibition was 34.4%. For `COc1ccc(O)c(CN2CCCC(N3CCN(c4ccccc4OC)CC3)C2)c1` (stereo unspecified), the inhibition was 4.68%. In the case of `O=C(CCNC(=O)c1ccccc1Cl)Nc1nccs1`, the inhibition is reported as -4%. Molecule `COc1ccc(N(CC(=O)NCCc2ccccc2)C(=O)c2csnn2)cc1OC` has an inhibition of -2.24%. Work on `COc1ccc(C2CC2C(C)=O)cc1` (stereo unspecified) yielded an inhibition of -4.29%. Work on `COc1ccc(C2CC2/C(C)=N/OC(=O)C2CC2)cc1` (stereo unspecified) yielded an inhibition of 68.7%. In the case of `CC(C)(C)OC(=O)N1CCC(CC2CC(c3ccncc3)=NO2)(C(=O)O)CC1` (stereo unspecified), the inhibition is reported as -6.97%. For `O=c1c2ccccc2nnn1CSc1ccc2ccccc2n1`, the inhibition was -1.57%. `CSc1ccc(S(=O)(=O)NCC(=O)OCC(=O)N2CCCCC2C)cc1[N+](=O)[O-]` (stereo unspecified) gave an inhibition of -8.12%. `COc1ccc(-c2nsc3c(N4CCCCC4)ncnc23)cc1` gave an inhibition of -0.13%. Molecule `COc1ccc(-c2nsc3c(N4CCCC4)ncnc23)cc1` has an inhibition of 5.98%. With `Cc1ccc(CNC(=O)Cn2cccc2C(=O)c2ccccc2C)cc1` the inhibition was -0.89%. `CCN(CC)S(=O)(=O)c1cccc(C(=O)N/N=C/c2ccccn2)c1` showed an inhibition of -3.65%. `O=C(Nc1ccc(Br)cc1Cl)c1ccc(OCC2CCCO2)cc1` (stereo unspecified) showed an inhibition of 3.35%. `CCOC(=O)C1(Cc2cccc(Cl)c2)CCCN(C(=O)c2cnn(CC)c2)C1` (stereo unspecified) showed an inhibition of -5.14%. In the case of `CCOc1ccc(NC(=O)COC(=O)c2ccc3c(c2)OCCO3)cc1`, the inhibition is reported as 9.4%. In the case of `CCOc1ccc(C(=O)Nc2ccc3c(c2)OCCO3)cc1`, the inhibition is reported as 9.28%. `Cc1c(/C=N\NC(=O)c2c[nH]c3ccccc23)cnn1C` gave an inhibition of 6.8%. `COc1ccccc1NC(=S)N1CCN(C(=O)C2CCCO2)CC1` (stereo unspecified) showed an inhibition of 4.95%. With `COC(=O)c1c(NC(=O)CC2SC(N)=NC2=O)sc2c1CCC(C)C2` (stereo unspecified) the inhibition was -3.66%. For `COC(=O)c1c(NC(=O)CC2SC(N)=NC2=O)sc2c1CCCC2` (stereo unspecified), the inhibition was -10.2%.
